Measured values from paper PMC5540273 (PLoS ONE, 2017).
Several values for one entry are separate records, joined by “and”; a condition that tells them apart may be missing. Identical values can stand only once. Like-named read-outs stand apart in the source and are kept apart here.

Key:
IRAK3 = conditions: concentration: 1 μM, replicates: in singlicate; n = 1
IRAK4 = conditions: concentration: 1 μM, replicates: in singlicate; n = 1
ITK = conditions: concentration: 1 μM, replicates: in singlicate, n = 1
[1] = test system: JAK1(JH1domain-catalytic); conditions: concentration: 1 μM, replicates: in singlicate, n = 1
[2] = test system: JAK1(JH2domain-pseudokinase); conditions: concentration: 1 μM, replicates: in singlicate, n = 1
[3] = test system: JAK2(JH1domain-catalytic); conditions: concentration: 1 μM, replicates: in singlicate, n = 1
[4] = test system: JAK3(JH1domain-catalytic); conditions: concentration: 1 μM, replicates: in singlicate; n = 1
JNK1 = test system: T1, JNK1; conditions: concentration: 1 μM, replicates: in singlicate, n = 1
T1 construct: gene MAPK8

JNK2 = test system: T2, JNK2; conditions: concentration: 1 μM, replicates: in singlicate; n = 1
T2 construct: gene MAPK9

JNK3 = test system: T3, JNK3; conditions: concentration: 1 μM, replicates: in singlicate; n = 1
T3 construct: gene MAPK10

KIT-autoinhibited = conditions: concentration: 1 μM, replicates: in singlicate, n = 1
KIT = conditions: concentration: 1 μM, replicates: in singlicate, n = 1
LATS1 = conditions: concentration: 1 μM, replicates: in singlicate, n = 1
LATS2 = conditions: concentration: 1 μM, replicates: in singlicate, n = 1
LCK = conditions: concentration: 1 μM, replicates: in singlicate, n = 1
LIMK1 = conditions: concentration: 1 μM, replicates: in singlicate, n = 1
LIMK2 = conditions: concentration: 1 μM, replicates: in singlicate; n = 1
LKB1 = test system: T4, LKB1; conditions: concentration: 1 μM, replicates: in singlicate, n = 1
T4 construct: gene STK11

LOK = test system: T5, LOK; conditions: concentration: 1 μM, replicates: in singlicate, n = 1
T5 construct: gene STK10

LRRK2 = conditions: concentration: 1 μM, replicates: in singlicate, n = 1
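Further: KINOMEscan kinase panel screen.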

O=C(NCCNc1ccnc(Nc2ccc(F)cc2)n1)Nc1ccccc1F [GSK1379880]
%Inh (IRAK3): 0% | %Inh (IRAK4): 11% | %Inh (ITK): 30% | %Inh [1]: 23% | %Inh [2]: 0% | %Inh [3]: 11% | %Inh [4]: 0% | %Inh (JNK1): 32% | %Inh (JNK2): 19% | %Inh (JNK3): 11% | %Inh (KIT-autoinhibited): 0% | %Inh (KIT): 48% | %Inh (LATS1): 0% | %Inh (LATS2): 0% | %Inh (LCK): 15% | %Inh (LIMK1): 0% | %Inh (LIMK2): 0% | %Inh (LKB1): 0% | %Inh (LOK): 0% | %Inh (LRRK2): 0%

COc1ccc(CNC(=O)NC2CCN(c3ccnc(Nc4ccc(OC)cc4)n3)C2)cc1 (centres unmarked) [GSK1379727]
%Inh (IRAK3): 13% | %Inh (IRAK4): 4% | %Inh (ITK): 7% | %Inh [1]: 16% | %Inh [2]: 0% | %Inh [3]: 20% | %Inh [4]: 0% | %Inh (JNK1): 32% | %Inh (JNK2): 19% | %Inh (JNK3): 9% | %Inh (KIT-autoinhibited): 0% | %Inh (KIT): 16% | %Inh (LATS1): 6% | %Inh (LATS2): 0% | %Inh (LCK): 8% | %Inh (LIMK1): 0% | %Inh (LIMK2): 0% | %Inh (LKB1): 15% | %Inh (LOK): 0% | %Inh (LRRK2): 0%

Cl.Cl.Cl.Fc1ccc(-c2ncn(C3CCNCC3)c2-c2ccnc(Nc3ccccc3)n2)cc1 [SB-238039]
%Inh (IRAK3): 0% | %Inh (IRAK4): 0% | %Inh (ITK; 1 µM): 5% and 14% | %Inh ([1]; 1 µM): 0% and 8% | %Inh ([2]; 1 µM): 15% and 0% | %Inh ([3]; 1 µM): 44% and 0% | %Inh [4]: 0% | %Inh (JNK1; 1 µM): 97% and 96.3% | %Inh (JNK2): 100% | %Inh (JNK3): 99.8% | %Inh (KIT-autoinhibited; 1 µM): 2% and 0% | %Inh (KIT; 1 µM): 12% and 0% | %Inh (LATS1; 1 µM): 17% and 16% | %Inh (LATS2; 1 µM): 0% and 12% | %Inh (LCK; 1 µM): 69% and 32% | %Inh (LIMK1; 1 µM): 13% and 0% | %Inh (LIMK2): 0% | %Inh (LKB1; 1 µM): 55% and 23% | %Inh (LOK; 1 µM): 35% and 2% | %Inh (LRRK2; 1 µM): 27% and 0%

Cc1c2ccc(N(C)c3ccnc(Nc4cccc(S(N)(=O)=O)c4)n3)cc2nn1Cc1ccccc1.Cl.Cl [GW787226]
%Inh (IRAK3): 36% | %Inh (IRAK4): 0% | %Inh (ITK): 0% | %Inh [1]: 36% | %Inh [2]: 26% | %Inh [3]: 31% | %Inh [4]: 0% | %Inh (JNK1): 0% | %Inh (JNK2): 0% | %Inh (JNK3): 0% | %Inh (KIT-autoinhibited): 86% | %Inh (KIT): 99.9% | %Inh (LATS1): 6% | %Inh (LATS2): 0% | %Inh (LCK): 90.7% | %Inh (LIMK1): 89% | %Inh (LIMK2): 73% | %Inh (LKB1): 48% | %Inh (LOK): 98.4% | %Inh (LRRK2): 0%
